Shiga inhibitor – Shiga toxin inhibition; Vero cells, Shiga toxin protein synthesis inhibition reporter; inhibition, % at 38.7 µM; 9.2% of 290,000 active; in the data active means inhibition mostly above about 28%, no sharp cut-off; inactive means mostly below about 43%; further: 0% is about no effect
FBPA Giardia inh – Giardia lamblia aldolase inhibition. purified Giardia FBPA. Potency, µM (doses to about 59.6 µM), without a hit: top-dose activity, negative = inhibition, hits mostly inhibitors. 0.71% of 290,000 active; further: potency means the concentration at half of the fitted maximal effect; on the % scale 0 is the no-effect control and ±100 the full control effect; nearly all actives have a fitted effect of over 55% in size
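40 nM FBPA preincubated 10 min at RT with compound (up to 57.5 uM final), then substrate plus GAPDH/TPI/NAD/arsenate coupling and diaphorase/resazurin added. Fluorescence read after 20 min at RT, 525/598 nm.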
LmPK inh – inhibitors of Leishmania mexicana pyruvate kinase | Q27686 | purified LmPK, Kinase-Glo ATP luminescence, 1 h | Potency, µM (doses to about 57.5 µM), inactives show at the highest dose activity change, negative = inhibition, actives largely listed as inhibitors | 0.37% of 290,000 active | AID 1721; further: potency means the concentration at half of the fitted maximal effect; on the % scale 0 is the no-effect control and ±100 the full control effect
Target sequence (Q27686 whole entry, looked up): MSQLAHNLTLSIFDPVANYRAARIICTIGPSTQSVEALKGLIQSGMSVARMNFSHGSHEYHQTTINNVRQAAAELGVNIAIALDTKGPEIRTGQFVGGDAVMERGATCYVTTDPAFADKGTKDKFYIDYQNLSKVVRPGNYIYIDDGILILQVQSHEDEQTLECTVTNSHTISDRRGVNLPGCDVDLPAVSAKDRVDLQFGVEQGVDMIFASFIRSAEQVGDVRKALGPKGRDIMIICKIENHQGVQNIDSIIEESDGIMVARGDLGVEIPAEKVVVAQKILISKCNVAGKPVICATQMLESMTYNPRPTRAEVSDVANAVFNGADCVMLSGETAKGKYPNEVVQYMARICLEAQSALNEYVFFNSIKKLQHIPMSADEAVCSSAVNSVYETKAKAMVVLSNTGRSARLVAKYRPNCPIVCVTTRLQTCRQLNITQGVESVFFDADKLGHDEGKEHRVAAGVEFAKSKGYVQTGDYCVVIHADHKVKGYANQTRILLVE
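0.1 nM LmPK, 0.5 mM PEP, 0.1 mM ADP; 50 mM imidazole pH 7.2, 7 mM MgCl2, 50 mM KCl; 1 h RT. Kinase-Glo luminescence readout, normalized to no-enzyme (full inhibition) and uninhibited wells.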
Cycloheximide cs – counter-screen hit for Shiga toxin inhibitors, cycloheximide | cell reporter, cycloheximide protein synthesis inhibition counterscreen | max response, % | 12% of 300,000 active; in the data active means max response mostly above about 13%, no sharp cut-off; inactive means mostly below about 14%; further: read at 38.3 µM for the half of the compounds with a filed dose; 0% is about no effect
NS1 function inh – influenza NS1 inhibition | Potency, µM (titrated, usually from 46.1 µM), without a hit: at the top dose activity, positive = more growth | AID 2326 | 0.4% of 270,000 active; calls by dose curve; further: potency means the concentration at half of the fitted maximal effect; actives are rising curves; nearly all actives have a fitted effect of over 50% in size
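Read-out: OD600 growth recovery of NS1-expressing budding yeast. Cells grown overnight at 30C in -URA glucose medium, washed, resuspended and diluted 1:100 in 2% galactose assay medium, pH 6.0. Same strain lacking NS1 served as positive control.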
Starred values were filed as active, the others as inactive; u = inconclusive; x = no result given; + = active, no number; [ ] = another dose, or the depositor's remark. Shown are actives, neighbours in structure and some others; about 14% of the full set was active somewhere. Unless noted, the call rests on the fitted dose curve; in most records, active means well fitted curve in the direction sought with a large enough effect; inconclusive means small, poorly fitted or top-dose-only effect, or another doubt; inactive means no such curve, though single readings can be large; an effect the other way counts as inactive or inconclusive.

SMILES	Shiga inhibitor	FBPA Giardia inh	LmPK inh	Cycloheximide cs	NS1 function inh
CC(C)(Oc1ccc(Cl)cc1)C(=O)NNC(=O)c1ccc(Br)o1	2	x	-16%	15*	-2%
COc1ccc2cc(CCNC(=O)c3cccs3)c(=O)[nH]c2c1	54*	7%	1%	48*	4%
CCOc1cc(C(=O)NC(=S)Nc2nc(C)cc(C)n2)cc(OCC)c1OCC	3	u	-2%	4	5%
O=C(NC(=S)Nc1cc([N+](=O)[O-])ccc1O)c1ccc2c(c1)OCO2	83*	-6%	3%	42*	-16%
O=C(Nc1ccc2c(c1)C(=O)N(c1ccccc1)C2=O)C1CCCO1 (configuration not stated)	33*	1%	-11%	32*	-6%
Cc1nc2cnc(N3CCNCC3)nc2n(CCC#N)c1=O	x	0%	x	x	x
Cc1[nH]c2ccccc2c1C(=O)C(=O)NCC1CCCO1 (configuration not stated)	-13	5%	-7%	7	x
COc1ccc(Nc2nc(N)nc(CSC(=S)N3CCN(C)CC3)n2)cc1	19	-2%	5%	17*	2%
CCn1nc(C)c(Br)c1-c1nc(-c2cccc(C)c2)no1	1	0%	-6%	11	1%
CC(=O)c1cccc(NC(=O)CN(C)S(=O)(=O)c2ccc3c(c2)CC(C)N3C(C)=O)c1 (configuration not stated)	11	-2%	3%	-6	4%
COc1ccc(NC(=O)O/N=C/c2ccccc2)cc1	79*	-1%	3%	40*	-29%
CCOc1ccc(NC(N)=O)cc1	1	1%	-1%	-3	-1%
COc1ccc(OC)c(Nc2nc(N(C)c3ccccc3)nc(N)c2[N+](=O)[O-])c1	-3	-2%	1%	-3	-2%
Cc1ccc(CNC(=O)c2ccc(CNS(=O)(=O)c3ccc4c(c3)C(C)(C)C(=O)N4C)cc2)o1	-3	-6%	-3%	1	11%
O=C(Nc1ccc(F)cc1)Nc1ccc(Cl)cn1	62*	4%	0%	23*	-12%
COc1cc(C(=O)Nc2nc3ccc(C)cc3s2)ccc1OCc1c(C)noc1C	76*	11%	5%	62*	u
CCC(=O)Nc1ccc2oc(-c3cccc(C)c3)nc2c1	+	-2%	u	35*	-30%
O=C(/C=C/c1cccc([N+](=O)[O-])c1)Nc1ccc(Cl)cn1	78	1%	1%	8	-2%
CCOc1cc([N+](=O)[O-])cc2c1C(=O)Nc1ccccc1O2	30	6%	-8%	25*	x
CCc1ccc2nc(N3CCN(C(=O)C(C)(C)C)CC3)sc2c1	55*	x	-10%	23*	-7%
Cc1nc2cc(NC(=O)Nc3ccccc3Cl)ccc2n1C	28*	1%	u	13*	1%
Oc1ccccc1/C=N/Nc1ccccc1	197*	-5%	-10%	48*	-30%
CCOC(=O)c1sc(=NC(=O)c2cccc(Br)c2)n(C)c1C	18	x	2%	20*	-2%
ClC(Cl)(Cl)c1nc2ccccc2n2nncc12	-6	2%	2%	-3	-37%
O=C(CC(Nc1ccccc1)C(=O)O)c1ccccc1 (configuration not stated)	139*	-12%	u	37*	-56%
SMILES	Shiga inhibitor	FBPA Giardia inh	LmPK inh	Cycloheximide cs	NS1 function inh
COc1ccc2oc(=O)c(C(=O)NCc3ccco3)cc2c1	85*	2%	-3%	25*	-7%
CCCN1CCN(C(=O)c2cc3c(s2)-c2ccccc2OC3)CC1	32*	14%	-9%	26*	-10%
CCN1CCN(S(=O)(=O)c2cc3c(cc2Cl)NC(=O)CO3)CC1	-10	-5%	-1%	-2	-7%
Cc1onc(-c2ccccc2)c1C(=O)Nc1nnc(C(C)(C)C)s1	-3	4%	3%	-2	5%
COc1ccc(CCNC(=O)c2nn(C)c3c2CS(=O)(=O)c2ccccc2-3)cc1OC	5	3%	-3%	-5	7%
O=C(Nc1cccc(F)c1)c1ccc2c(c1)OCO2	69*	-18%	u	59*	-19%
Cc1ccc(SCC(=O)Nc2cccc(C)c2)cc1	24	-1%	0%	19*	-9%
COC1=C(Nc2ccc(OC)cc2)C(=O)c2ccccc2C1=O	133*	u	-17%	52*	2%
C=C(C)c1cccc(C(C)(C)NC(=O)Nc2cc(C)ccn2)c1	92*	3%	3%	30*	-6%
CCOC(=O)C1CCN(C(=O)c2cc3cc4cc(OC)ccc4nc3o2)CC1	29	-6%	-4%	32*	-16%
CC(C)(Cc1c[nH]c2ccccc12)NCC(O)COc1ccccc1C#N (configuration not stated)	-7	0%	x	-6	x
CC(=O)CC(C)(C)NC(C)=S	-6	3%	2%	-3	7%
Cc1cc(C)n2nc(SCc3c(F)cccc3Cl)nc2n1	23	15%	-2%	13	-45%
O=C1CC[C@@H](OCc2ccccc2)CCN1CC[C@H](Sc1ccccc1)c1ccccc1	15	-10%	2%	11*	-14%
COc1cc(/C=N/Nc2ccc(C(=O)O)cc2)ccc1O	-8	4%	0%	5	x
CCOc1ccc(C(=O)NCC2OCCc3ccccc32)cc1 (configuration not stated)	+	-6%	-4%	25*	-4%
CCCCC(=O)N1CCN(c2nc3ccc(F)cc3s2)CC1	35*	x	-9%	12	-25%
O=C(O)c1ccc(S(=O)(=O)c2ccc3c(c2)C(=O)N(c2ccc(Br)cc2)C3=O)cc1	16	x	-5%	-3	3%
COc1cc2c(cc1OC)CN(C(=O)CNS(=O)(=O)c1ccc(C)c(C)c1)CC2	-12	-12%	-7%	-3	-1%
c1cc(CNc2ccc(N3CCOCC3)cc2)ccn1	49*	u	-2%	33*	13%
CCC(=O)Nc1ccc2c(c1)nc(CN1CCCCC1)n2C	-5	-6%	-1%	-5	3%
Cc1ccc(-n2ncc3c(NCc4cccnc4)ncnc32)c(C)c1	8	-4%	3%	0	23%
Cc1nc(NC(=O)c2ccc3c(c2)OCO3)ccc1Br	55*	-2%	-12%	46*	-3%
CC(=O)Nc1ccc(SCC(Cc2ccccc2)N2CCN(CCc3ccccc3)CCC2=O)cc1 (configuration not stated)	-10	-9%	x	0	x
CCC1CCCCN1C(=O)CSc1nnc(-c2c[nH]c3ccccc23)o1 (configuration not stated)	28	2%	7%	16*	6%
SMILES	Shiga inhibitor	FBPA Giardia inh	LmPK inh	Cycloheximide cs	NS1 function inh
CC(C)(C)C1CCC2(CC1)NC(=S)N(c1ccccc1)N2 (configuration not stated)	42*	0%	1%	24*	-7%
COc1ccc(NC2=C(c3ccc(OC)cc3)C(=O)c3ccccc32)cc1	-4	3%	0%	-2	24%
O=c1cnc2cnc(Nc3ccccc3)nc2n1C1CC1	x	-1%	x	x	x
CC(=O)c1cn(CC(=O)NCc2ccc3c(c2)OCO3)c2ccccc12	21	1%	0%	6	-3%
COc1ccc(CC(=O)Nc2c(C(=O)N3CCN(c4ccccc4)CC3)oc3ccccc23)cc1OC	-4	u	-1%	-3	-2%
Cc1cccc(C)c1OCC(=O)Nc1ccccc1C(F)(F)F	4	0%	2%	-2	-1%
O=C(CC(=O)NC1CCCCC1)N/N=C/c1ccccc1Cl	-11	1%	-6%	-1	7%
